Screens (PubChem)
Only some compounds are listed: those with a hit (about 7.8% of all), similar ones and a draw of the others.
HCMV inh: human cytomegalovirus inhibition | activity change, negative = inhibition, % at 57.5 µM | actives 4.5% (n = 410,000) | HFF cells, HCMV-luciferase reporter, 72 h; active compounds read low; in the data active means activity change below about -60%; inconclusive means no clear call, values can overlap the other calls; inactive means above about -39%
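Two-dose cell screen: HFF monolayers treated with compounds and infected with luciferase-expressing HCMV at 1 PFU/cell, 72 h at 37C, then lysed for luciferase measurement.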
Marburg entry inh: blocks Marburg virus binding to or entry into cells. Marburg virus pseudotyped entry inhibition, cell reporter. AID 540276. Potency, µM (titrated, usually from 37.8 µM), usual class: inhibitors. actives 1.8% (n = 300,000); calls by dose curve; tested in HEK293 cells
VACV mCherry inh: vaccinia inhibition (mCherry reporter) | Vaccinia virus mCherry reporter infection, fluorescence | Potency, µM (series often up to 36.5 µM), hits mostly inhibitors | actives 0.63% (n = 310,000); calls by dose curve; tested in A549 cells; further: nearly all actives have a fitted effect of over 35% in size
HCV inhibitor: HCV inhibition | Huh7.5.1 HCVcc-Cre infection, luciferase reporter, 44 h | Potency, µM (titrated, usually from 41.8 µM), usual class: inhibitors | actives 3.4% (n = 340,000); active means well fitted inhibition curve with a large enough effect; inconclusive means small, poorly fitted or top-dose-only effect, or another doubt; inactive means no such curve, though single readings can be large or run the other way
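After 44 h co-culture of compound, cells and HCVcc-Cre (~0.5 moi), substrate is added for 15 min at room temperature and luciferase measured over 15 sec. Cells were seeded at 1,000/well and pre-cultured 4 h.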
LASV entry inh: Lassa virus entry inhibition; Lassa virus pseudotype entry inhibition, cell reporter; Potency, µM (series often up to 37.9 µM), usual class: inhibitors; actives 1.2% (n = 300,000); AID 540256; calls by dose curve; tested in HEK293 cells; further: nearly all actives have a fitted effect of over 50% in size
VACV Venus inh: vaccinia inhibition (Venus reporter); Vaccinia virus Venus reporter expression, fluorescence; Potency, µM (titrated, usually from 36.5 µM), usual class: inhibitors; actives 0.46% (n = 330,000); AID 720580; calls by dose curve; tested in A549 cells; further: nearly all actives have a fitted effect of over 30% in size
Hits are given with their value; – = inactive; ? = inconclusive; · = not tested or not shown; + = active, no number; ! = repeats disagree.

SMILES	HCMV inh	Marburg entry inh	VACV mCherry inh	HCV inhibitor	LASV entry inh	VACV Venus inh
COc1ccccc1NS(=O)(=O)c1cc(NC(=O)Nc2ccccc2)ccc1N1CCCCC1	–	?	–	?	?	–
CCOC(=O)[C@]12CCCC=C1N(CCc1ccc(OC)c(OC)c1)C(=O)[C@H](CC(=O)N1CCN(C(=O)C3CC3)CC1)C2	–	·	–	·	·	–
COc1ccc(S(=O)(=O)c2c(O)c3ccc(C(=O)NCc4ccc(F)cc4)cc3[nH]c2=O)cc1	–	·	–	·	–	–
Cc1ccc(S(=O)(=O)ON2C(=O)c3ccccc3C2=O)c(C)c1	-71	?	–	–	?	–
Cc1cc(C)cc(-n2cc(C(=O)O)c(=O)cc2C)c1	-80	?	–	–	–	–
Cc1c(CC(=O)NCCC(=O)O)c(=O)oc2cc3oc4c(c3cc12)CCCC4	–	·	·	–	·	·
CCN(C[C@H]1N[C@@](Cc2ccccc2)(C(=O)OC)[C@H]2C(=O)N(Cc3ccccc3)C(=O)[C@@H]12)S(=O)(=O)c1ccc(C)cc1	–	·	–	7.1µM	·	–
CCC1(C)Cc2c(sc3nnn(Cc4ccccc4Cl)c(=O)c23)CO1 (stereo unspecified)	-60	?	·	?	?	·
COc1ccc(CNC(=O)c2ccc3c(c2)N(Cc2ccccc2)CCS3)cc1	–	?	–	·	4.47µM	–
CCCC[C@H]1COCCS(=O)(=O)N1Cc1ccc(C)cc1	?	·	?	–	·	2.2µM
Cn1cc(C(=O)N/N=C/c2ccc3c(c2)OCO3)c2ccccc21	–	13µM	?	?	–	–
CCCCn1nnnc1C(Nc1ccccc1C(C)=O)C1CC1 (stereo unspecified)	–	·	·	·	·	·
c1csc(-c2nc(N3CCOCC3)c3ccccc3n2)c1	–	?	–	11µM	–	–
COC(=O)C1=C(C)N(Cc2ccccc2)C(=NCCc2cccnc2)NC1c1ccccc1 (stereo unspecified)	·	–	·	·	·	·
O=C(c1ccc(O)c(Br)c1)c1cc(Br)ccc1O	–	?	?	–	–	–
Nc1nc(-c2ccccc2)c(N=Nc2ccccc2Cl)s1	–	?	–	11.2µM	–	?
CCOc1cc(-c2nnc(SCC(=O)NCc3ccccc3)nc2-c2ccc(OC)c(OCC)c2)ccc1OC	-74.5	·	?	·	?	?
CCOC(=O)N1CCC(NC(=O)c2ccc3c(Cl)c4c(nc3c2)CCCC4)CC1	–	?	?	?	?	?
O=C(NCc1ccccc1)c1c2c(nc3ccccc13)C(=O)N(C1CCCCC1)C2	–	·	–	·	?	–
COC(=O)C1CCN(Cc2ccc3c(c2)CN(C(=O)C2CCCN(c4ccccn4)C2)CCO3)CC1 (stereo unspecified)	·	·	–	·	·	–
COc1ccc(/C=N/NC(=O)Nc2cccc3nsnc23)cc1OC	–	–	–	5.6µM	–	–
COc1ccc(-c2oc3c(OC)c(OC)c(OC)c(O)c3c(=O)c2OC)cc1OC	?	·	?	10µM	·	?
CCOC(=O)[C@]12CCCC=C1N(Cc1ccco1)C(=O)[C@H](CC(=O)N1CCSCC1)C2	-82	·	–	·	·	–
CN1C(=O)c2ccccc2NC(=O)[C@]12O[C@@H]2c1ccccc1	–	·	–	–	·	–
CC(=O)Nc1ccc(Nc2cc(C)nc3c(-c4ccc(Cl)cc4)cnn23)cc1	-70	?	?	?	?	–
SMILES	HCMV inh	Marburg entry inh	VACV mCherry inh	HCV inhibitor	LASV entry inh	VACV Venus inh
Cc1cc2c3c([nH]c2cc1S(=O)(=O)N1CCC2(CC1)OCCO2)CCCC3=O	?	·	·	22µM	·	·
COc1ccccc1OCC(=O)O	–	–	·	–	–	–
COc1ccc(S(=O)(=O)N(Cc2nc(-c3ccc(C)cc3)no2)C2CCCCC2)cc1	?	–	–	·	–	–
CCOC(=O)/C(O)=C(\C#N)c1nc2ccccc2[nH]1	-64	–	–	–	–	–
Cc1cc(NC(=O)CSCC(=O)Nc2ccc(C)c(C)c2)no1	+	·	·	–	·	·
CCCOc1ccc(CCCN=C(N)N)cc1Cl	-73.6	?	–	8.91µM	–	?
O=C(CCCN1C(=O)/C(=C/c2ccccc2)SC1=S)NCCCn1ccnc1	-98	·	·	–	·	·
COc1cc(CN(C(=O)COc2ccc(C)c(C)c2)c2ccccn2)cc(OC)c1OC	–	–	–	·	–	–
COc1ccc(NC(=O)c2cc([N+](=O)[O-])ccc2O)cc1	-102	·	6.3µM	?	·	?
CC(=O)OCCNc1cc(N2CCN(C)CC2)c2noc3c2c1C(=O)c1ccccc1-3	–	·	–	–	·	–
O=C(CCN1C(=O)C2CCCCC2C1=O)Nc1nc2c(F)cc(F)cc2s1 (stereo unspecified)	–	·	·	–	·	·
CC(C)C[C@@H](CO)N(Cc1ccccc1)S(=O)(=O)N(Cc1ccccc1)[C@H](CO)CC(C)C	·	·	–	?	·	?
CCc1c(C)sc(NC(=O)c2cc(-c3ccc(OC)c(OC)c3)on2)c1C#N	–	–	–	–	–	–
COc1ccc(NC(=O)CSc2nnc3ccc(-c4ccncc4)nn23)cc1	-71.2	–	–	–	–	–
